# Key:
# Experiment in all cases: SPOT peptide array binding signal intensity (averaged, normalized) (arbitrary units (background-subtracted, floor 0; scale differs between SH3 domains)); higher = stronger binding of the SH3 domain to the peptide
# AgAbp1 = biological target: AgAbp1
# Outline: (§1)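 GST-SH3 fusions from four yeast species, purified on glutathione Sepharose, were incubated at 10 μg/ml overnight at 4°C on membranes of synthetic 15-mer peptides in which cysteines were replaced with serines. Binding signal is the normalized, background-subtracted spot intensity averaged over replicates, in domain-specific arbitrary units.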
# AgBbc1 = biological target: AgBbc1
# Outline: as §1
# AgBem1-D1 = biological target: AgBem1-D1
# Outline: as §1
# AgBzz1-D1 = biological target: AgBzz1-D1
# Outline: as §1
# AgBzz1-D2 = biological target: AgBzz1-D2
# Outline: as §1
# AgCyk3 = biological target: AgCyk3
# Outline: as §1
# AgFus1 = biological target: AgFus1
# Outline: as §1
# AgHof1 = biological target: AgHof1
# Outline: as §1
# AgHse1 = biological target: AgHse1
# Outline: as §1
# AgLsb1 = biological target: AgLsb1
# Outline: as §1
# AgLsb4 = biological target: AgLsb4
# Outline: as §1
# AgMyo5 = biological target: AgMyo5
# Outline: as §1
# AgNbp2 = biological target: AgNbp2
# Outline: as §1
# AgRvs167 = biological target: AgRvs167
# Outline: as §1
# AgSho1 = biological target: AgSho1
# Outline: as §1
# AgSla1-D1-D2 = biological target: AgSla1-D1-D2
# Outline: as §1
# AgSla1-D3 = biological target: AgSla1-D3
# Outline: as §1
# CaAbp1-D1 = biological target: CaAbp1-D1
# Outline: as §1
# CaAbp1-D2 = biological target: CaAbp1-D2
# Outline: as §1
# CaBbc1 = biological target: CaBbc1
# Outline: as §1
# CaBem1-D1 = biological target: CaBem1-D1
# Outline: as §1
# CaBzz1-D1 = biological target: CaBzz1-D1
# Outline: as §1
# CaBzz1-D2 = biological target: CaBzz1-D2
# Outline: as §1
# CaCyk3 = biological target: CaCyk3
# Outline: as §1
# CaFus1 = biological target: CaFus1
# Outline: as §1
# CaHof1 = biological target: CaHof1
# Outline: as §1
# CaHse1 = biological target: CaHse1
# Outline: as §1
# CaLsb1 = biological target: CaLsb1
# Outline: as §1
# CaLsb4 = biological target: CaLsb4
# Outline: as §1
# CaMyo5 = biological target: CaMyo5
# Outline: as §1
# CaNbp2 = biological target: CaNbp2
# Outline: as §1
# CaRvs167 = biological target: CaRvs167
# Outline: as §1
# CaRvs167-3 = biological target: CaRvs167-3
# Outline: as §1
# CaSho1 = biological target: CaSho1
# Outline: as §1
# CaSla1-D1-D2 = biological target: CaSla1-D1-D2
# Outline: as §1
# CaSla1-D3 = biological target: CaSla1-D3
# Outline: as §1
# ScAbp1 = biological target: ScAbp1
# Outline: as §1
# ScBbc1 = biological target: ScBbc1
# Outline: as §1
# ScBem1-D1 = biological target: ScBem1-D1
# Outline: as §1
# ScBzz1-D1 = biological target: ScBzz1-D1
# Outline: as §1
# ScBzz1-D2 = biological target: ScBzz1-D2
# Outline: as §1
# ScCyk3 = biological target: ScCyk3
# Outline: as §1
# ScFus1 = biological target: ScFus1
# Outline: as §1
# ScHof1 = biological target: ScHof1
# Outline: as §1
# ScHse1 = biological target: ScHse1
# Outline: as §1
# ScLsb1 = biological target: ScLsb1
# Outline: as §1
# ScLsb2 = biological target: ScLsb2
# Outline: as §1
# ScLsb3 = biological target: ScLsb3
# Outline: as §1
# ScLsb4 = biological target: ScLsb4
# Outline: as §1
# ScMyo3 = biological target: ScMyo3
# Outline: as §1
# ScMyo5 = biological target: ScMyo5
# Outline: as §1
# ScNbp2 = biological target: ScNbp2
# Outline: as §1
# ScPex13 = biological target: ScPex13
# Outline: as §1
# ScRvs167 = biological target: ScRvs167
# Outline: as §1
# ScSho1 = biological target: ScSho1
# Outline: as §1
# ScSla1-D1-D2 = biological target: ScSla1-D1-D2
# Outline: as §1
# ScSla1-D3 = biological target: ScSla1-D3
# Outline: as §1
# SpAbp1-D1 = biological target: SpAbp1-D1
# Outline: as §1
# SpBbc1 = biological target: SpBbc1
# Outline: as §1
# SpBzz1-D1 = biological target: SpBzz1-D1
# Outline: as §1
# SpBzz1-D2 = biological target: SpBzz1-D2
# Outline: as §1
# SpCyk3 = biological target: SpCyk3
# Outline: as §1
# SpHof1 = biological target: SpHof1
# Outline: as §1
# SpHof1-2 = biological target: SpHof1-2
# Outline: as §1
# SpHof1-3 = biological target: SpHof1-3
# Outline: as §1
# SpHse1 = biological target: SpHse1
# Outline: as §1
# SpLsb1 = biological target: SpLsb1
# Outline: as §1
# SpLsb4 = biological target: SpLsb4
# Outline: as §1
# SpMyo1 = biological target: SpMyo1
# Outline: as §1
# SpNbp2 = biological target: SpNbp2
# Outline: as §1
# SpPex13 = biological target: SpPex13
# Outline: as §1
# SpRvs167 = biological target: SpRvs167
# Outline: as §1
# SpSla1-D1-D2 = biological target: SpSla1-D1-D2
# Outline: as §1
# SpSla1-D3 = biological target: SpSla1-D3
# Outline: as §1
binder,measurement,setting,value
LLRRTIPKRPFYHVL,SPOT peptide array binding signal intensity,AgAbp1,66.5
same,SPOT peptide array binding signal intensity,AgBbc1,73.8
same,SPOT peptide array binding signal intensity,AgBem1-D1,44.5
same,SPOT peptide array binding signal intensity,AgBzz1-D1,13
same,SPOT peptide array binding signal intensity,AgBzz1-D2,200
same,SPOT peptide array binding signal intensity,AgCyk3,≤ 0
same,SPOT peptide array binding signal intensity,AgFus1,295
same,SPOT peptide array binding signal intensity,AgHof1,11.5
same,SPOT peptide array binding signal intensity,AgHse1,828
same,SPOT peptide array binding signal intensity,AgLsb1,1
same,SPOT peptide array binding signal intensity,AgLsb4,79
same,SPOT peptide array binding signal intensity,AgMyo5,≤ 0
same,SPOT peptide array binding signal intensity,AgNbp2,121
same,SPOT peptide array binding signal intensity,AgRvs167,4.5
same,SPOT peptide array binding signal intensity,AgSho1,59
same,SPOT peptide array binding signal intensity,AgSla1-D1-D2,108
same,SPOT peptide array binding signal intensity,AgSla1-D3,0.5
same,SPOT peptide array binding signal intensity,CaAbp1-D1,604
same,SPOT peptide array binding signal intensity,CaAbp1-D2,775
same,SPOT peptide array binding signal intensity,CaBbc1,427
same,SPOT peptide array binding signal intensity,CaBem1-D1,8.5
same,SPOT peptide array binding signal intensity,CaBzz1-D1,71.5
same,SPOT peptide array binding signal intensity,CaBzz1-D2,39.5
same,SPOT peptide array binding signal intensity,CaCyk3,156
same,SPOT peptide array binding signal intensity,CaFus1,314
same,SPOT peptide array binding signal intensity,CaHof1,0.5
same,SPOT peptide array binding signal intensity,CaHse1,22
same,SPOT peptide array binding signal intensity,CaLsb1,0.5
same,SPOT peptide array binding signal intensity,CaLsb4,94.5
same,SPOT peptide array binding signal intensity,CaMyo5,0.5
same,SPOT peptide array binding signal intensity,CaNbp2,262
same,SPOT peptide array binding signal intensity,CaRvs167,48.2
same,SPOT peptide array binding signal intensity,CaRvs167-3,92
same,SPOT peptide array binding signal intensity,CaSho1,608
same,SPOT peptide array binding signal intensity,CaSla1-D1-D2,140
same,SPOT peptide array binding signal intensity,CaSla1-D3,3
same,SPOT peptide array binding signal intensity,ScAbp1,23.5
same,SPOT peptide array binding signal intensity,ScBbc1,25.5
same,SPOT peptide array binding signal intensity,ScBem1-D1,7
same,SPOT peptide array binding signal intensity,ScBzz1-D1,3.5
same,SPOT peptide array binding signal intensity,ScBzz1-D2,13
same,SPOT peptide array binding signal intensity,ScCyk3,26
same,SPOT peptide array binding signal intensity,ScFus1,307
same,SPOT peptide array binding signal intensity,ScHof1,1.5
same,SPOT peptide array binding signal intensity,ScHse1,898
same,SPOT peptide array binding signal intensity,ScLsb1,44.2
same,SPOT peptide array binding signal intensity,ScLsb2,13
same,SPOT peptide array binding signal intensity,ScLsb3,855
same,SPOT peptide array binding signal intensity,ScLsb4,18.5
same,SPOT peptide array binding signal intensity,ScMyo3,0.5
same,SPOT peptide array binding signal intensity,ScMyo5,≤ 0
same,SPOT peptide array binding signal intensity,ScNbp2,343
same,SPOT peptide array binding signal intensity,ScPex13,110
same,SPOT peptide array binding signal intensity,ScRvs167,612
same,SPOT peptide array binding signal intensity,ScSho1,357
same,SPOT peptide array binding signal intensity,ScSla1-D1-D2,146
same,SPOT peptide array binding signal intensity,ScSla1-D3,2
same,SPOT peptide array binding signal intensity,SpAbp1-D1,402
same,SPOT peptide array binding signal intensity,SpBbc1,5
same,SPOT peptide array binding signal intensity,SpBzz1-D1,76
same,SPOT peptide array binding signal intensity,SpBzz1-D2,≤ 0
same,SPOT peptide array binding signal intensity,SpCyk3,≤ 0
same,SPOT peptide array binding signal intensity,SpHof1,73
same,SPOT peptide array binding signal intensity,SpHof1-2,3.25
same,SPOT peptide array binding signal intensity,SpHof1-3,401
same,SPOT peptide array binding signal intensity,SpHse1,372
same,SPOT peptide array binding signal intensity,SpLsb1,36.5
same,SPOT peptide array binding signal intensity,SpLsb4,463
same,SPOT peptide array binding signal intensity,SpMyo1,0.5
same,SPOT peptide array binding signal intensity,SpNbp2,181
same,SPOT peptide array binding signal intensity,SpPex13,1.5
same,SPOT peptide array binding signal intensity,SpRvs167,227
same,SPOT peptide array binding signal intensity,SpSla1-D1-D2,≤ 0
same,SPOT peptide array binding signal intensity,SpSla1-D3,11
